# Screens (PubChem)
# HCMV inh – inhibitors of human cytomegalovirus | HFF cells, HCMV-luciferase reporter, 72 h; active compounds read low | activity change, negative = inhibition, % at 57.5 µM | actives 4.5% (n = 410,000); in the data active means activity change below about -60%; inconclusive means no clear call, values can overlap the other calls; inactive means above about -39%; further: on the % scale 0 is the no-effect control and ±100 the full control effect
#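 HFF cells seeded 16 h at 37C, treated with compounds, infected with luciferase-reporter HCMV at MOI 1 PFU/cell; luciferase read at 72 h post infection, normalized to buffer-only and Salinomycin controls.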
# SARS PLpro yeast – inhibitors of SARS-CoV papain-like protease in yeast; S. cerevisiae expressing SARS-CoV PLpro, growth rescue; Potency, µM (titrated, usually from 32.9 µM), without a hit: top-dose activity, positive = growth rescue, hits mostly activators; AID 485353; actives 0.19% (n = 330,000); calls by dose curve; further: potency means the concentration at half of the fitted maximal effect; 0% is about no effect; nearly all actives have a fitted effect of over 55% in size
# Pf growth 48h – inhibits P. falciparum growth in the first generation, 48 h; P. falciparum luciferase growth in erythrocytes, 48 h; Potency, µM (top dose mostly 28.7 µM), for the others: top-dose activity change, negative = inhibition, actives largely listed as inhibitors; actives 5.9% (n = 310,000); further: potency means the concentration at half of the fitted maximal effect; on the % scale 0 is the no-effect control and ±100 the full control effect
#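 Cell-based growth assay: transgenic P. falciparum expressing firefly luciferase, cultured in red cells within RPMI 1640 containing 0.5% w/v Albumax, 24 mM bicarbonate and gentamycin. A drop in luciferase activity indicates inhibition.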
# Pf growth 96h – P. falciparum growth inhibition at 96 hours; Potency, µM (doses to about 28.7 µM), for the others: top-dose activity change, negative = inhibition, most hits filed as inhibitors; AID 504834; P. falciparum luciferase reporter growth, 96 h; actives 6.9% (n = 320,000); further: potency means the concentration at half of the fitted maximal effect; on the % scale 0 is the no-effect control and ±100 the full control effect
#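 Luminescence readout: decreased luciferase signal marks inhibited growth of reporter-expressing P. falciparum in infected red cells (2% hematocrit, 0.05% parasitemia final), exposed to compound two generations (96 h, 37 C, 5% CO2).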
# HCV inhibitor – blocks hepatitis C virus | Huh7.5.1 HCVcc-Cre infection, luciferase reporter, 44 h | Potency, µM (highest dose often 41.8 µM), for inactives: at the top dose activity change, negative = inhibition, most hits filed as inhibitors | actives 3.4% (n = 340,000); further: potency means the concentration at half of the fitted maximal effect; on the % scale 0 is the no-effect control and ±100 the full control effect
#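 Reporter virus HCVcc-Cre (~0.5 moi) infects cells exposed to compound; seeding density 1,000 cells/well with 4 h settling beforehand. Luminescence, 15 sec read, taken 44 h post-infection following a 15 min RT substrate incubation.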
# Sm TGR inh – S. mansoni TGR enzyme inhibition | Q962Y6 | purified TGR, DTNB reduction, TNB absorbance 405 nm | Potency, µM (titrated, usually from 114 µM), without a hit: at the highest dose activity change, negative = inhibition, most hits filed as inhibitors | actives 3% (n = 360,000) | AID 485364; further: potency means the concentration at half of the fitted maximal effect; on the % scale 0 is the no-effect control and ±100 the full control effect; nearly all actives have a fitted effect of over 60% in size
#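 Kinetic colorimetric format: TGR-catalysed, NADPH-driven DTNB reduction monitored via TNB absorbance. Enzyme dispensed at 20 nM; compound exposure 15 min at room temperature before reaction start.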
# * marks the source's active call; other numbers are inactive results; ? = inconclusive; / = no result given; [ ] = another dose, or the depositor's remark. A selection: hits, their analogues and other compounds. The true share with any hit is near 15%. Unless noted, the call rests on the fitted dose curve; in most records, active means well fitted curve in the direction sought with a large enough effect; inconclusive means small, poorly fitted or top-dose-only effect, or another doubt; inactive means no such curve, though single readings can be large; an effect the other way counts as inactive or inconclusive.
SMILES,HCMV inh,SARS PLpro yeast,Pf growth 48h,Pf growth 96h,HCV inhibitor,Sm TGR inh
CCc1ccccc1N1CSC2=C(C#N)C(c3ccccc3F)CC(=O)N2C1 (centres undefined),8,-4%,/,-16%,-15%,18µM*
O=C1NN=C2CCCCCCCCCCC12 (centres undefined),-18,/,/,/,/,/
COc1ccc(Cc2nc(-c3ccc(NC(=O)c4cccnc4)cc3)no2)cc1,-40,0%,5.2µM*,44%,-29%,-21%
O=C(CN1C(=O)CCS(=O)(=O)c2ccccc21)NCc1ccccc1,-4,7%,2%,2.6µM*,5%,-23%
COC(=O)[C@H](c1ccccc1Cl)N1CCc2sccc2C1,-26,-13%,12µM*,8.3µM*,-50%,4%
Cn1c(N)c(C#N)c2c(c1=S)CSC(C)(C)C2,-7,-8%,-10%,-6%,-14%,13µM*
O=c1c(-c2ccc(Br)cc2)coc2c(CN3CCCCC3)c(O)ccc12,-38,0%,1.7µM*,2.3µM*,6%,-1%
Cc1ccc(Cn2ccc(NC(=O)c3cc(C)on3)n2)cc1,28,3%,/,/,4%,5%
CCOc1ccc2nc(SCC(=O)Nc3cc4c(cc3C(C)=O)OCO4)[nH]c2c1,-2,6%,-17%,13µM*,?,-2%
Brc1cccc(CN2CCCCCC2)c1,0,-4%,9%,-17%,9%,3%
Cc1ccc(-c2nc3c(c(SCC(=O)N4CCOCC4)n2)COC(C)(C)C3)cc1,13,/,/,/,7%,/
CCOc1ccc(Nc2ccnc3cc(Cl)ccc23)cc1,-62*,3%,-17%,5%,-28%,-1%
O=C(c1ccc2c(c1)OCO2)N(c1ccc(F)cc1)C1C=CS(=O)(=O)C1 (centres undefined),-33,0%,?,0%,12%,-2%
COc1cc(N)c(Cl)cc1C(=O)OCC(=O)NCC1CCCO1 (centres undefined),-14,-2%,/,/,-7%,/
CC(=O)NC(Cc1ccc(C)cc1)C(=O)NC1CCN(S(=O)(=O)c2ccccc2)CC1 (centres undefined),-5,-1%,5%,3%,3%,-2%
CCC1=Nc2cc(C(=O)NCc3ccco3)ccc2Sc2ccc(C)cc21,-75*,-51%,1.3µM*,25%,?,-29%
COc1ccc(Cl)cc1NC(=O)CN(C)CC(=O)Nc1ccccc1-c1ccccc1,-39,-6%,?,12µM*,?,1%
COc1ccc(-c2nc(-c3ccccn3)no2)cc1,-94*,-5%,-81%,59%,-22%,3%
CCN(CC)CCOC(=O)c1ccc(NC(=O)CSc2cc(=O)n(CC)c3ccccc23)cc1,62,/,/,/,/,8%
CN1CCOC(=O)/C1=N/Nc1cc(Cl)ccc1Cl,48,-3%,57%,35%,-14%,-17%
N#Cc1c(N)nc(SCc2ccncc2)c(C#N)c1-c1cccs1,?,-4%,?,?,0.56µM*,-15%
COC(=O)c1cc(C(=O)Nc2ccc(C)cn2)cc([N+](=O)[O-])c1,-31,-7%,18%,12µM*,?,6%
CC[C@@]1(C(=O)OC)N[C@H](CN(C)C(=O)Nc2ccc(OC)cc2)[C@@H]2C(=O)N(Cc3ccccc3)C(=O)[C@@H]21,12,-6%,/,/,4%,/
COc1ccc(S(=O)(=O)N2CCCCC2)cc1NC(=O)CCNC(=O)c1ccco1,-13,-5%,9.3µM*,?,4%,-1%
COc1cccc(-c2nc(N3CCCCC3C)c3ccccc3n2)c1O (centres undefined),115,-11%,?,3%,8.9µM*,-26%
SMILES,HCMV inh,SARS PLpro yeast,Pf growth 48h,Pf growth 96h,HCV inhibitor,Sm TGR inh
O=C(/C=C/c1ccccc1)N/C(=C\c1ccco1)C(=O)NCCO,29,-1%,57%,?,2%,-28%
CSc1sc(C(=O)NCC2CC2)cc1S(=O)(=O)C(C)C,-2,2%,2.3µM*,-4%,-2%,1%
Cc1ccccc1/C=C1\SC(=S)N(/N=C/c2cc([N+](=O)[O-])ccc2O)C1=O,-28,?,8%,-22%,-28%,-19%
COC(=O)C[C@@H]1OC[C@H](Cc2ccccc2)N1S(=O)(=O)c1ccc(C)cc1,27,/,/,/,/,/
O=C(NCC(NS(=O)(=O)OCC(Cl)(Cl)Cl)c1ccccc1)C(F)(F)F (centres undefined),-74*,1%,50%,24%,-17%,0%
Oc1cc(NCc2ccc(F)cc2)cc2cccnc12,-93*,0%,2.6µM*,1.9µM*,/,-21%
CN1CC(C(=O)c2ccc([N+](=O)[O-])cc2)C(c2ccc(Cl)cc2)C1 (centres undefined),-64*,2%,?,?,-14%,?
COc1ccc(-n2c(O)c(/C=N/Nc3nc(C)cc(C)n3)c3ccccc3c2=O)cc1OC,-94*,3%,?,?,2.8µM*,0%
CSCCC(NC(=O)COc1ccccc1)C(=O)N1CCOCC1 (centres undefined),-7,8%,-20%,2%,7%,2%
O=C(O)/C=C\C(=O)NCc1ccccc1,29,-8%,5%,21%,4%,-17%
O=c1nc2n(CCO)c3ccccc3cc-2c(=O)[nH]1,-24,/,/,/,36%,/
Cc1cccc(NC(=O)CSc2nnc(CNC(=O)c3ccco3)n2C)c1C,-33,1%,16%,?,10%,-1%
O=C(Nc1cc2c(cc1C(=O)c1ccccc1Br)OCCO2)c1ccccc1,-23,/,/,/,/,-2%
O=C(NC1CCCCC1)C(c1cccnc1)N(C(=O)CCl)c1ccccc1Cl (centres undefined),-103*,-4%,?,38%,3.2µM*,?
COC(=O)c1ccc(=O)c2nc3/c(=C/O)c(O)cc(=O)c3[nH]c12,/,3.2µM*,?,?,?,50µM*
